# In the library only some 1.7% were active in any assay of this set; here they are far more common.
# IL1B NFkB pot: enhances IL-1B driven NFkB nuclear translocation | HUVEC IL-1B NFkB p65 nuclear translocation imaging | AID 819 | actives 0.3% (n = 94,000) | activation, % at 2 µM;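 active = activation above 40%, about the mean plus 3 SD, also judged a hit on visual image review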;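 note: percent activation is computed from the nuclear over cytoplasmic p65 intensity ratio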
# E-sel TNF inh: TNF alpha driven E-selectin expression inhibition. inhibition, % at 2 µM. HUVEC TNFa-induced E-selectin immunofluorescence, high content. actives 0.71% (n = 120,000);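 active = inhibition above the batch mean plus 3 SD, and confirmed as a hit on visual image review, cut at about 43% in these data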;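 note: 0% = TNF-stimulated DMSO wells and 100% = unstimulated control wells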
# VCAM1 TNFa inh: reduces TNF alpha induced VCAM1 expression in HUVEC; AID 802; HUVEC TNFa-induced VCAM-1 immunofluorescence, high-content imaging; actives 0.48% (n = 95,000); inhibition, % at 2 µM;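 active = inhibition above the batch mean plus 3 SD, with images confirmed as a hit by eye, cut at about 37% in these data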;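 note: 0% = TNF-stimulated DMSO wells and 100% = unstimulated control wells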
# IL1B NFkB inh: blocks IL-1B driven NFkB nuclear translocation in HUVEC cells. HUVEC IL-1B NFkB p65 nuclear translocation imaging. inhibition, % at 2 µM. actives 0.43% (n = 94,000);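 active = inhibition above about 30% together with a positive call from visual inspection of the well image, limit read from the data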;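 note: nuclear over cytoplasmic p65 intensity ratio measured by imaging; 0% = IL-1B stimulated DMSO wells and 100% = unstimulated DMSO wells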
# TNFa cytotox: HUVEC cytotoxicity counter-screen, TNF alpha stimulated; HUVEC TNFalpha-stimulated, Hoechst cell count, imaging; cell count reduction, % at 2 µM; actives 0.17% (n = 93,000); AID 848;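 active = cell count reduction exceeding the screen mean by over 5 SD, scaled to untreated wells per plate, cut at about 78% in these data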;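 note: cells counted after 24 h of TNF alpha exposure following the 1 h pretreatment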
# HUVEC tox IL1B: toxic to HUVEC cells under IL-1B stimulation; HUVEC cell count loss, Hoechst imaging, IL-1B stimulated; cell count reduction, % at 2 µM; actives 0.41% (n = 94,000); AID 845;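 active = cell count reduction more than 3 SD above the screen-wide mean, cut at about 70% in these data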;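 note: normalized per plate to untreated control cells as the no-loss baseline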
# The depositor's hits bear a star; . = no result given.
SMILES,IL1B NFkB pot,E-sel TNF inh,VCAM1 TNFa inh,IL1B NFkB inh,TNFa cytotox,HUVEC tox IL1B
NC(=NCCc1ccccc1)NS(=O)(=O)c1ccccc1,.,4.3,.,.,.,.
COc1ccc(C2=NOC(C(=O)NCCCn3ccnc3)C2)cc1 (stereo unspecified),.,-11.1,1.8,.,-15.3,.
CCOc1ccc(-n2c(SCC(=O)Nc3ccc(OC)cc3)nc3c(c2=O)SCC3)cc1,11.4,-13.5,59.5*,-11.4,81.7*,-2.8
O=C(CSc1nnc(Cn2nnc(-c3ccccc3)n2)n1-c1ccccc1)Nc1ccc(F)cc1,-98.6,0.7,3.9,98.6*,-13.8,89.5*
CC(C)C(=O)Nc1ccc(NC(=O)c2ccccc2Cl)nc1,-9.8,21.9,31.4,9.8,83.1*,-10.5
Cc1nc2ccc(NC(=O)C3CCN(S(=O)(=O)c4cccs4)CC3)cc2s1,8.7,72.5*,-15.3,-8.7,7.2,-0.8
COc1ccc(-n2c(SCC(=O)Nc3ccc4c(c3)OCO4)nc3c(c2=O)SCC3)cc1,-3.2,.,7.3,3.3,16.6,11.1
CN(c1ccccc1)S(=O)(=O)c1cccc(C(=O)N2CCN(c3ccccn3)CC2)c1,-1.8,.,42.1,1.8,81.5*,4.7
O=C(OCn1ncc(Br)c(Br)c1=O)c1ccc(F)cc1,-20.2,89.8*,80.7*,20.2,28.2,6.9
c1nc(NCCN2CCOCC2)c2sc3nc(N4CCOCC4)c4c(c3c2n1)CCC4,.,65.5*,.,.,.,.
Cc1cc(C(=O)N(C)Cc2ccc(Br)cc2)no1,.,-1.8,.,.,.,.
CCOCCCNC(=O)c1ccc(CS(=O)(=O)Cc2ccccc2F)o1,9.5,5.0,10.4,-9.5,-1.6,8.8
COc1ccc(-n2nc3c(c2NC(=O)C2CCCC2)CS(=O)C3)cc1 (stereo unspecified),3.9,.,6.4,-3.9,-10.0,1.8
CC1CCCCC1NC(=O)Cn1c(CN2CCCCC2)nc2ccccc2c1=O (stereo unspecified),6.3,-101.7,-11.5,-6.3,8.0,28.9
CCCCN(CCCC)CCNC(=O)CNC(=O)c1cccs1,-25.6,46.4,12.4,25.6,-15.6,31.1
CN1C/C(=N\S(=O)(=O)c2ccccc2)N(C)C1=O,.,-22.2,.,.,.,.
NCCCCCc1nnc(SCc2ccc(Cl)c(Cl)c2)o1,16.2,-18.3,10.9,-16.2,-18.8,0.8
C=CCNC(=S)NNC(=O)c1ccc(OCC)cc1,0.9,52.7*,0.1,-0.9,-7.2,8.3
Cc1cc(C)cc(C(=O)NCC(=O)OCC(=O)NCc2ccco2)c1,.,-3.1,.,.,.,.
CN(C)CCNc1c2c(c(C#N)c3nc4ccccc4n13)CCCC2,1.5,9.3,9.7,-1.5,-33.9,14.9
CCCCS(=O)(=O)/C=C\C=C/S(=O)(=O)CCCC,-94.9,.,86.3*,94.9*,28.1,58.3
CCOC(=O)c1cc2c(=O)n3ccccc3nc2n(CCCOC)c1=NC(C)=O,13.3,-12.5,-0.2,-13.4,-8.8,-3.4
Cc1cc(C)cc(OCCCCCNCCO)c1,-4.1,-31.1,95.8*,4.1,-2.2,-5.7
COC(=O)c1c(NC(=S)Nc2ccc(F)cc2[N+](=O)[O-])sc2c1CCCCC2,.,-38.9,.,.,.,.
COc1ccc2[nH]c(C)c(CCN3C(=O)C4C5C=CC(C5)C4C3=O)c2c1 (stereo unspecified),19.0,70.2*,16.1,-19.0,-30.3,2.0
SMILES,IL1B NFkB pot,E-sel TNF inh,VCAM1 TNFa inh,IL1B NFkB inh,TNFa cytotox,HUVEC tox IL1B
Cc1ccc(-n2c(SCC(=O)Nc3nccs3)nc3c(c2=O)SCC3)cc1,.,96.8*,.,.,.,.
CC(C)Cn1c(-c2ccc(C#N)cc2)nc2c1c(=O)[nH]c(=O)n2CC(C)C,4.5,4.5,-8.4,-4.5,-59.1,-8.2
Cc1nc(C(=O)N(C)C)nn1-c1cc(Cl)ccc1Cl,-9.1,-10.4,-10.8,9.1,-17.1,-12.1
O=C(Cc1ccccc1)NCC(=O)OCC(=O)c1cccs1,0.6,-21.3,-1.6,-0.6,7.2,18.2
CCOC1=C/C(=C/c2c(N)n3nc(S(=O)(=O)CC)sc3nc2=O)C=CC1=O,.,-59.3,.,.,.,.
O=C(Nc1ccc2nc(-c3ccccc3)oc2c1)c1ccco1,40.3*,-11.0,-17.1,-40.3,-1.3,-39.3
CC(C)C(=O)c1cc2c(cc1NC(=O)c1cccs1)OCCO2,-32.2,0.8,-1.5,32.2*,12.2,-8.3
CCOCCCNC(=O)C1CCN(S(=O)(=O)c2c(C)noc2/C=C\c2ccc(OC)cc2)CC1,5.0,-2.9,-6.4,-5.0,-7.7,-28.8
COc1ccccc1N1CCN(C(=O)c2cc(-c3ccc(C)cc3)on2)CC1,1.8,16.5,-16.3,-1.8,11.3,-12.8
COc1cc2[nH]c(=O)n(Cc3ccc(C(=O)NC4CCCC4)cc3)c(=O)c2cc1OC,46.2*,13.1,0.5,-46.2,-13.9,1.9
O=C(c1ccccc1)N1CCN(c2ccccc2F)CC1,4.0,70.7*,0.4,-4.0,10.1,-4.9
CCOc1ccc(Cc2nc(C)c(CC(=O)N3CCOCC3)c(=O)[nH]2)cc1,10.9,14.6,7.4,-10.9,-24.6,-33.0
O=C(COc1ccccc1)Nc1ccccc1N1CCN(c2ccccc2)CC1,41.8*,-4.8,10.8,-41.8,-0.4,0.0
O=C(c1ccc(Cl)c(S(=O)(=O)NCc2ccco2)c1)N1CCN(c2ccc(F)cc2)CC1,-35.6,13.1,-5.9,35.6*,-30.6,-6.1
Cn1c(NCc2c[nH]c3ccccc23)nc2ccccc21,-2.2,-30.6,57.5*,2.2,-25.3,-12.0
COc1ccccc1C(=O)Nc1c2c(nn1-c1cccc(C)c1C)CS(=O)C2 (stereo unspecified),8.8,.,9.2,-8.8,-23.3,-9.4
Cc1ccc(C(=O)CSc2nnc(-c3ccccc3)o2)cc1,4.9,-4.8,10.0,-4.9,0.4,93.0*
Cc1ccc(OCC(=O)Nc2ccc(CN3CCCCC3)cc2)c(C)c1,.,-19.4,.,.,.,.
CCOC(=O)c1c(NC(=O)COC)sc2c1CCCC2,-4.4,52.6*,19.8,4.4,-11.6,-30.1
CCCCn1nnnc1NCc1cccc(OC)c1OC,113.9*,15.6,6.0,-113.9,-13.3,-7.3
O=C(CCCc1nc2ccccc2s1)NCc1ccc(F)cc1,.,6.2,.,.,.,.
CCn1c2ccccc2c2nnc(SCC(=O)N3CC(C)OC(C)C3)nc21 (stereo unspecified),-1.2,0.1,-23.4,1.2,-7.5,4.5
O=c1[nH]c2ccc(S(=O)(=O)NCc3ccccc3)cc2[nH]1,.,-39.8,.,.,.,.
Nc1nc(/C=C/c2cccnc2)nc(-c2ccccc2O)n1,.,-4.7,.,.,.,.
COc1ccc(CCn2c(SCC(=O)Nc3cc(C)on3)nc3ccccc3c2=O)cc1OC,-2.9,.,38.0,2.9,86.7*,-5.4
SMILES,IL1B NFkB pot,E-sel TNF inh,VCAM1 TNFa inh,IL1B NFkB inh,TNFa cytotox,HUVEC tox IL1B
Cc1ccc(C(=O)NCc2nnc(SCC(=O)Nc3sc4c(c3C#N)CCCC4)n2C)cc1,33.2,-8.6,14.2,-33.2,-7.9,82.2*
COc1ccc(CCNC(=O)CSc2nc(O)c(C(C)C)c(=O)[nH]2)cc1OC,13.4,8.4,.,-13.4,.,-49.7
CCC(=O)Nc1ccc(NC(=O)c2ccccc2Cl)nc1,0.6,4.8,29.7,-0.6,61.8,-7.5
CCOc1cc(N2CCOCC2)c(OCC)cc1NC(=O)Cc1ccccc1OC,3.0,.,22.0,-3.0,-4.3,17.9
N#Cc1ccsc1NC(=O)COC(=O)c1ccc2ccccc2c1,.,97.3*,.,.,.,.
O=C(CC12CCC(CC1)C2)NCc1ccc2c(c1)OCO2,12.6,5.0,6.1,-12.6,-11.0,5.9

# Screening results from PubChem BioAssay.
